Records with an inconclusive call do not appear. A call without a number means that no potency is given here. Activity calls are given as the source filed them. Calls follow the shape of the dose curve; as a rule, active = well fitted curve in the direction sought with a large enough effect; inconclusive = small, poorly fitted or top-dose-only effect, or another doubt; inactive = no such curve, though single readings can be large; an effect the other way counts as inactive or inconclusive.
target: Aldehyde dehydrogenase, mitochondrial (Homo sapiens) (UniProt P05091); assay: qHTS for Inhibitors of the Aldehyde Dehydrogenase Family (ALDH2) Primary screen (AID 2061308); settings: ALDH2 enzyme inhibition qHTS, 1536-well; series mostly up to 56 µM; also: nearly all actives have a fitted effect of over 55% in size

Row | Compound | Potency
1 | COc1cc(NS(=O)(=O)c2ccc(C)cc2)cc(C(=O)Nc2nc(-c3ccccc3)cs2)c1 | inactive
2 | COc1ccc(-c2nc3ccc(Cl)cc3c(=O)n2Cc2ccccc2)cc1COc1ccc(NC(C)=O)cc1 | inactive
3 | O=C1CCc2cc(S(=O)(=O)Nc3ccc4c(c3)OCCO4)ccc2N1 | inactive
4 | Cc1ccc(OCCn2c(CCNC(=O)NC3CCCCC3)nc3ccccc32)cc1 | inactive
5 | NC(=O)C1CCN(c2nc(-c3ccccc3C(F)(F)F)cs2)CC1 | inactive
6 | c1csc(CNc2ncnc3ccc(-c4ccc5c(c4)OCO5)cc23)c1 | inactive
7 | O=C(Nc1ccc(S(=O)(=O)Nc2nccs2)cc1)c1ccncc1 | inactive
8 | O=[S+]([O-])(Nc1nccs1)c1ccc(NCc2cc(Cl)cc(Br)c2O)cc1 | inactive
9 | O=C(Cc1nnc(-c2cc3ccccc3[nH]2)o1)Nc1cc(C(F)(F)F)ccc1Cl | inactive
10 | Cc1ccc(-c2ccc(=O)n(CC(=O)NCCc3ccccc3)n2)cn1 | inactive
11 | COc1ccc(-c2nc3ccc(OC)cc3s2)cc1 | inactive
12 | C=C(C)C(=O)O[C@H]1C[C@@](C)(O)C(=O)CC(O)/C(C)=C\[C@H]2OC(=O)C(=C)[C@H]12 (some centres not stated) | inactive
13 | COc1cc(C(=O)NC(=S)Nc2cccc(NC(=O)c3ccccc3)c2)cc(OC)c1OC | inactive
14 | COc1ccc(C2N=C(Nc3nc4ccccc4o3)NC3=C2C(=O)CCC3)cc1 (configuration not stated) | inactive
15 | CC(=O)Nc1nc(-c2ccc3c(c2)CCN3C(=O)c2ccccc2C)c(C)s1 | inactive
16 | O=C(OCC#CCSc1nnc(-c2ccc3ccccc3c2)o1)c1ccsc1 | inactive
17 | O=C(NCCc1nc2ccccc2n1CCOc1ccc2cccnc2c1)C1CCCCC1 | inactive
18 | CC(C)c1ccccc1-c1nccc(NCc2ccc(-c3ccnc(C(F)(F)F)c3)cc2)n1 | inactive
19 | Cc1ccc(NS(=O)(=O)c2ccc3c(c2)N(C)CCO3)cc1C | inactive
20 | O=C1CCCC2=C1C(c1[nH]ncc1Cl)NC(=NCc1nccs1)N2 (configuration not stated) | inactive
21 | Cc1ccccc1C(=O)N1CCc2cc(-c3nc(NC(=O)Cc4ccc5c(c4)OCCO5)sc3C)ccc21 | inactive
22 | O=C(OCC#CCSc1nnc(-c2cccc3ccccc23)o1)c1ccccc1F | inactive

target: Retinaldehyde dehydrogenase 3 (Homo sapiens) (UniProt P47895); assay: qHTS for Inhibitors of the Aldehyde Dehydrogenase Family (ALDH1A3) Primary screen (AID 2061315); settings: ALDH inhibition qHTS; series mostly up to 56 µM

Row | Compound | Potency
23 | CC(C)(C)CNc1ncnc2ccc(-c3ccc(CO)o3)cc12 | inactive
24 | Cc1cc2c(s1)c1cnn(Cc3c(F)ccc(Cl)c3F)c(=O)c1n2C | inactive
25 | Cc1ccc(S(=O)(=O)Nc2cccc(C(=O)Nc3nc(-c4ccccc4)cs3)c2Cl)cc1 | inactive
26 | O=C(Nc1ccccc1F)c1ccc(O)c2ncccc12 | inactive
27 | COc1ccc(-c2ccc(Nc3nc(-c4ccncc4)nc4ccccc34)cc2F)cc1F | inactive
28 | CCN1CCN(C(=O)CCN(CC(C)C)c2nc(-c3cccs3)nc3ccccc23)CC1 | inactive
29 | Oc1ccc(CNCc2ccc3c(c2)OCO3)c2cccnc12 | inactive
30 | O=C(Nc1ccc(O)c2ncccc12)c1ccccc1F | inactive
31 | Cn1nnnc1Sc1ncnc2scc(-c3ccc(C(F)(F)F)cc3)c12 | inactive
32 | Cc1cc(C)nc(NC(=S)N2CCN(c3ccc(C(=O)O)cc3)CC2)c1 | inactive
33 | O=C1NC(=O)/C(=C/c2cccn2-c2ccc(P(=O)(O)O)cc2)N1 | inactive
34 | COc1cc(O)c(C(CC(=O)N2CC(C)OC(C)C2)c2ccc3c(c2)OCO3)c(OC)c1 (configuration not stated) | inactive
35 | COc1ccccc1-n1cnc2cc(C(=O)N3CCCCC3)ccc21 | inactive
36 | Cc1ccc(S(=O)(=O)NCC(=O)Nc2nc(-c3ccccc3)cs2)cc1 | inactive
37 | Cn1c2cc(Br)sc2c2cnn(Cc3ccccc3F)c(=O)c21 | inactive
38 | COc1cc(OC)cc(-c2nnc3n2N=C(c2cc(OC)ccc2OC)CS3)c1 | inactive
39 | O=C(Nc1ccc(F)c(C(F)(F)F)c1)Nc1ccc(-c2ccncc2)s1 | inactive
40 | Cc1cc(C)nc(NC(=S)N2CCN(c3cccc(S(C)=O)c3)CC2)c1 (configuration not stated) | inactive
41 | COc1cc(NS(=O)(=O)c2ccc(C)cc2)cc(C(=O)Nc2nc(-c3ccccc3)cs2)c1 | inactive
42 | COc1ccc(-c2nc3ccc(Cl)cc3c(=O)n2Cc2ccccc2)cc1COc1ccc(NC(C)=O)cc1 | inactive

Row | Compound | Potency
43 | O=C1CCc2cc(S(=O)(=O)Nc3ccc4c(c3)OCCO4)ccc2N1 | inactive
44 | Cc1ccc(OCCn2c(CCNC(=O)NC3CCCCC3)nc3ccccc32)cc1 | inactive
45 | NC(=O)C1CCN(c2nc(-c3ccccc3C(F)(F)F)cs2)CC1 | inactive
46 | c1csc(CNc2ncnc3ccc(-c4ccc5c(c4)OCO5)cc23)c1 | inactive
47 | O=C(Nc1ccc(S(=O)(=O)Nc2nccs2)cc1)c1ccncc1 | inactive
48 | O=[S+]([O-])(Nc1nccs1)c1ccc(NCc2cc(Cl)cc(Br)c2O)cc1 | inactive
49 | O=C(Cc1nnc(-c2cc3ccccc3[nH]2)o1)Nc1cc(C(F)(F)F)ccc1Cl | inactive
50 | Cc1ccc(-c2ccc(=O)n(CC(=O)NCCc3ccccc3)n2)cn1 | inactive
51 | COc1ccc(-c2nc3ccc(OC)cc3s2)cc1 | inactive
52 | C=C(C)C(=O)O[C@H]1C[C@@](C)(O)C(=O)CC(O)/C(C)=C\[C@H]2OC(=O)C(=C)[C@H]12 (some centres not stated) | inactive
53 | COc1cc(C(=O)NC(=S)Nc2cccc(NC(=O)c3ccccc3)c2)cc(OC)c1OC | inactive
54 | COc1ccc(C2N=C(Nc3nc4ccccc4o3)NC3=C2C(=O)CCC3)cc1 (configuration not stated) | inactive
55 | CC(=O)Nc1nc(-c2ccc3c(c2)CCN3C(=O)c2ccccc2C)c(C)s1 | inactive
56 | O=C(OCC#CCSc1nnc(-c2ccc3ccccc3c2)o1)c1ccsc1 | inactive
57 | O=C(NCCc1nc2ccccc2n1CCOc1ccc2cccnc2c1)C1CCCCC1 | inactive
58 | CC(C)c1ccccc1-c1nccc(NCc2ccc(-c3ccnc(C(F)(F)F)c3)cc2)n1 | inactive
59 | Cc1ccc(NS(=O)(=O)c2ccc3c(c2)N(C)CCO3)cc1C | inactive
60 | O=C1CCCC2=C1C(c1[nH]ncc1Cl)NC(=NCc1nccs1)N2 (configuration not stated) | inactive
61 | Cc1ccccc1C(=O)N1CCc2cc(-c3nc(NC(=O)Cc4ccc5c(c4)OCCO5)sc3C)ccc21 | inactive
62 | O=C(OCC#CCSc1nnc(-c2cccc3ccccc23)o1)c1ccccc1F | inactive

From PubChem BioAssay (NCATS)
